Source: PubChem BioAssay AID588413 (Sanford-Burnham Center for Chemical Genomics, 2011)
In all, about 340,000 compounds went through this assay and about 2,500 (0.74%) were called active.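 The calls were made as follows: active = inhibition above about 55% (limit read from the data); inactive = the rest.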 The sample as a whole holds a higher share of actives than the screen did.

Assay: blockers of Gli reporter signaling – luciferase luminescence, Sufu-KO-LIGHT cells, uHTS, primary screen (AID 588413);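 also: 0% = DMSO-treated cells and 100% = wells with medium but no cells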
Conditions: Sufu-KO-LIGHT fibroblasts, at 5 µM, active compounds read high
For O=C1CCCCN1CCCC(=O)N1CCCC(Nc2ccc(F)cc2)C1 (stereo not drawn), the inhibition was 45.4% (inactive).
For Cc1cc(C)c(NC(=O)CSc2nc3ccncc3[nH]2)c(C)c1, the inhibition was -7.29% (inactive).
With CC1CCc2sc(C(=O)NCC(c3ccco3)N3CCCCC3)cc2C1 (stereo not drawn) the inhibition was 16.2% (inactive).
In the case of CCC(C)Cn1c(O)cc2nn(-c3nc4ccccc4s3)c(=O)c-2c1C (stereo not drawn), the inhibition is reported as 83.4% (active).
In the case of CC1OC2C(OC1C)N(S(C)(=O)=O)CCN2S(C)(=O)=O (stereo not drawn), the inhibition is reported as -7.55% (inactive).
In the case of Cc1cc(C)c2nc(N3CCC(C(=O)NCCN4CCOCC4)CC3)sc2c1, the inhibition is reported as 42.9% (inactive).
For CCCc1cc(=O)[nH]c(SCC(=O)c2cc(C)n(CCC)c2C)n1, the inhibition was 1.52% (inactive).
In the case of CN1CCN(CCC(=O)N/N=C/C=C2\N(C)c3ccccc3C2(C)C)CC1, the inhibition is reported as 29.6% (inactive).
With Cc1cccc(C(=O)OCC(=O)Nc2sc3c(c2C#N)CCC3)c1 the inhibition was -6.89% (inactive).
With O=C(NN=Cc1ccc([N+](=O)[O-])cc1)C1CC1 the inhibition was -2.46% (inactive).
With COc1ccccc1N1CCN(Cc2ccc(OC)c3ccccc23)CC1 the inhibition was 10.6% (inactive).
With O=S(=O)(Cc1ccc(Cl)cc1Cl)c1ccc(Cl)cc1 the inhibition was -10.2% (inactive).
With COc1ccc(/C=N/N=C2/C(=O)Nc3ccccc32)cc1O the inhibition was 58.7% (active).
In the case of O=S(=O)(Nc1ccc2nc(N3CCOCC3)sc2c1)c1ccccc1, the inhibition is reported as -64.9% (inactive).
In the case of COc1ccc(-c2c(C#Cc3ccsc3)c3cc(-c4ccc(CN5CCOCC5)cc4)ccc3n2C)cc1, the inhibition is reported as 9.39% (inactive).
With O=C1/C(=C\c2ccc([N+](=O)[O-])cc2)CS(=O)(=O)C/C1=C/c1ccc([N+](=O)[O-])cc1 the inhibition was 65.4% (active).
For C/C(=N\NC(=O)Cc1ccc(Cl)cc1)c1ccccn1, the inhibition was 88% (active).
In the case of Nc1ccc(N=Nc2ccccc2Cl)c(N)n1, the inhibition is reported as -22.2% (inactive).
For Cc1noc(NS(=O)(=O)c2ccc(N3CC(O)=C(c4ccccc4)C3=N)cc2)c1C, the inhibition was -2.28% (inactive).
For COc1cccc2c1C(=O)c1c(O)c3c(c(O)c1C2=O)CC(O)(C(C)=NNC(=O)c1ccc(Cl)c(Cl)c1)CC3OC1CC(N)C(O)C(C)O1 (stereo not drawn), the inhibition was 71.2% (active).
For CCN(Cc1cc2cc(C)ccc2[nH]c1=O)S(=O)(=O)c1ccccc1, the inhibition was 0.68% (inactive).
In the case of O=C(N=C1SC2CS(=O)(=O)CC2N1c1cc(Cl)ccc1Cl)C1CC1 (stereo not drawn), the inhibition is reported as 6.54% (inactive).
With CC1(C)CC(=O)NC=C(c2ccccc2)C1 the inhibition was 1.28% (inactive).
For CCCC1=Nc2cc(C(=O)NCc3ccco3)ccc2Sc2ccccc21, the inhibition was 65.9% (active).
For O=C(Nc1ccccc1C(=O)Nc1ccncc1)c1ccc([N+](=O)[O-])cc1, the inhibition was -25.8% (inactive).
For CCCCNCCS(=O)(=O)NCc1ccccc1, the inhibition was -0.46% (inactive).
With Cc1cc(C)nc(N/N=C/c2c(CO)cnc(C)c2O)n1 the inhibition was 0.23% (inactive).
In the case of c1ccc(C(c2ccccc2)N2CCN(Cc3nnnn3C3CCCCC3)CC2)cc1, the inhibition is reported as -7.75% (inactive).
For Cc1cc(C(=O)CSc2nc(N)cc(=O)[nH]2)c(C)n1CCc1ccc(Cl)cc1, the inhibition was 0.27% (inactive).
For CCN1/C(=C/C(=S)Nc2ccccc2)Sc2ccccc21, the inhibition was 67.6% (active).
With COCCCN(C(=O)CSCc1ccc(C)cc1)c1c(N)n(Cc2ccccc2)c(=O)[nH]c1=O the inhibition was -6.23% (inactive).
With O=C(NCCOCc1ccc(Cl)cc1)c1ncn[nH]1 the inhibition was 84.5% (active).
With COCCN(Cc1ccccc1)C(=O)Cc1ccc(S(=O)(=O)N2CCOCC2)s1 the inhibition was 4.55% (inactive).
For CCc1ccc(C(=O)C(C)OC(=O)CN2C(=O)NC3(CCCC3)C2=O)cc1 (stereo not drawn), the inhibition was -24.9% (inactive).
In the case of O=C(COc1cccc(Cl)c1)NCc1ccccc1, the inhibition is reported as 5.34% (inactive).
With COc1cc(OC)nc(N/N=C(\c2ccccc2)c2ccncc2)n1 the inhibition was 7.9% (inactive).
For CCOc1cccc(/C=N/NC(=S)NCCN2CCOCC2)c1O, the inhibition was 81.1% (active).
For Cc1cc(NC(=O)CN2CCCC(C)C2)n(-c2nc3ccccc3s2)n1 (stereo not drawn), the inhibition was 20% (inactive).
In the case of CCOC(=O)c1c(C)nn(-c2ncccc2NC(=O)CCC(=O)O)c1C, the inhibition is reported as 1.77% (inactive).
With O=C(CNc1ccc(F)cc1F)NC(=O)NCc1ccco1 the inhibition was -1.84% (inactive).
For Cc1nn(C)c(Cl)c1CN1CCC(n2nccc2NC(=O)C2CCCC2)CC1, the inhibition was 61.7% (active).
In the case of N=c1c2c3c(sc2nc2n1CCCCC2)CCCC3, the inhibition is reported as -5.48% (inactive).
For O=C(CN1C(=O)c2ccccc2S1(=O)=O)N1CCc2ccccc21, the inhibition was 64.8% (active).
In the case of CCOc1ccc(C(=O)Nc2nccs2)cc1[N+](=O)[O-], the inhibition is reported as -24.3% (inactive).
With CCNCCC(=O)N1c2ccccc2Sc2ccc(NC(=O)OCC)cc21 the inhibition was 26.4% (inactive).
For O=C(N/C(=C\c1ccc([N+](=O)[O-])cc1)C(=O)N1CCOCC1)c1cccc(Br)c1, the inhibition was 14.4% (inactive).
In the case of CC(=O)Cn1cnc2c(cnn2-c2ccccc2)c1=O, the inhibition is reported as -18.4% (inactive).
For CC(=O)Nc1ccc(Nc2c3ccccc3nc3ccccc23)cc1, the inhibition was 75% (active).
For Clc1ccc(C[n+]2cc(-c3ccccc3)n3c2CCC3)cc1, the inhibition was 49.7% (inactive).
In the case of COc1ccc(OC(C)C(=O)Nc2cccnc2)cc1 (stereo not drawn), the inhibition is reported as -1.18% (inactive).
In the case of O=C(O)C(c1cccs1)C1(O)CCCCC1 (stereo not drawn), the inhibition is reported as 6.95% (inactive).
In the case of N=C1C(c2nc3ccccc3s2)=C(O)CN1NC(=O)c1ccc([N+](=O)[O-])cc1, the inhibition is reported as -3.9% (inactive).
With CCOC(=O)C1CCCN(CCSc2ccc(C)cc2)C1 (stereo not drawn) the inhibition was 21.1% (inactive).
With CC1CC2=C(CC1/C=N/NC(N)=S)C(C)(C)CCC2 (stereo not drawn) the inhibition was 72.7% (active).
With COc1ccc(S(=O)(=O)NC(C)c2ccccc2)cc1C(=O)N1CCCCC1 (stereo not drawn) the inhibition was 12.8% (inactive).
For CCN(CC)CCCN=Cc1c(O)n(-c2ccc(C)cc2)c(=O)c2ccccc12, the inhibition was -0.11% (inactive).
With c1ccc(-n2nnnc2NC2CCCCCC2)cc1 the inhibition was 8.53% (inactive).
For O=C1/C(=C\Nc2ccccc2)CCN1c1ncccn1, the inhibition was -39% (inactive).
